Experimental data: PubChem BioAssay AID624330 (Southern Research Specialized Biocontainment Screening …, 2012)
About 2,100 (0.62%) of roughly 340,000 compounds were called active.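 How the source made its calls: active means first-screen hits whose inhibition reached a set limit at any dose in the follow-up dose series; inconclusive means inhibition above the set first-screen limit but never retested; inactive means the rest.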 Only a sample is shown. Measured potencies and affinities stand elsewhere.

target: Rac GTPase-activating protein 1 (Homo sapiens) (UniProt Q9H0H5); assay: MgcRacGAP GTPase-activating activity inhibitors, confirmation, biochemical, ADP Hunter fluorescence, primary and confirmatory (AID 624330); conditions: MgcRacGAP-stimulated Rac1 GTP hydrolysis, at 30 µM, stronger effect = higher value, GST-tagged Rac1 F28L mutant substrate;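 further: fluorescence reports GDP produced by GAP-driven GTP hydrolysis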
Sequence (Q9H0H5 whole entry, looked up): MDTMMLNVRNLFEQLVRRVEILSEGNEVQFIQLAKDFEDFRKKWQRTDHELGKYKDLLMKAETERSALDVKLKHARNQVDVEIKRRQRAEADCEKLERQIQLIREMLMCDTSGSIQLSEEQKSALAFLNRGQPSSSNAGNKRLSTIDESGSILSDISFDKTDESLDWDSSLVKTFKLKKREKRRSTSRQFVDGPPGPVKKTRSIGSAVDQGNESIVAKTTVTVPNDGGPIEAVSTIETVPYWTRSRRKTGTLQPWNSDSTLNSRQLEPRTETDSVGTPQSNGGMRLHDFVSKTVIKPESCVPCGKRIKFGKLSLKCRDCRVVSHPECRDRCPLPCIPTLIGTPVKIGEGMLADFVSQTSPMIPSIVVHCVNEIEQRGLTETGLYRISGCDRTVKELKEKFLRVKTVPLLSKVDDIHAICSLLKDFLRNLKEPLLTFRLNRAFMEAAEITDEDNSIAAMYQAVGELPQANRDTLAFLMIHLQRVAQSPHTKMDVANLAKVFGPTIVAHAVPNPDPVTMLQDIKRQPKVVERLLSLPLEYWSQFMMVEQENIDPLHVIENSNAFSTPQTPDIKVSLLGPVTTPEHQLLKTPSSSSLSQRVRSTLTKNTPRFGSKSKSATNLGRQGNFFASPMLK

inhibition, inactive:
Cc1cccc(C(=O)NCC(c2ccc(F)cc2)N2CCOCC2)c1 (stereo unspecified) 3.85%
Cc1ccc(C)c(CSc2ncccc2C(=O)O)c1 9.95%
NC(=O)c1ccc2c(c1)OCCO2 -2.13%
O=C(c1ccccc1)c1ccc2c(c1)OCCOCCOCCOCCO2 -8.09%
O=C(Nc1cccnc1)c1cccc(NC(=O)c2ccco2)c1 11.1%
O=C(Nc1cccc(S(=O)(=O)Nc2ccccc2F)c1)c1ccco1 0.67%
N#Cc1cc([N+](=O)[O-])ccc1NCCCn1ccnc1 -2.38%
Cc1ccccc1-n1c(=O)c2ccccc2n2cnnc12 2.97%
CCCCCn1c(=O)c2ccccc2n2c(CCl)nnc12 1.94%
Cn1c(=O)c2ccccc2n2c(CCl)nnc12 -0.09%
Cc1ccccc1-n1c(=O)c2ccccc2n2c(=O)[nH]nc12 3.11%
CCOCCCNC(=O)CCc1nnc2n(CCC(C)C)c(=O)c3ccccc3n12 7.91%
Cc1nnc2n(-c3ccccc3)c(=O)c3ccccc3n12 9.66%
CN1CCN(C(=O)/C(=C/c2ccco2)NC(=O)c2ccccc2)CC1 3.42%
CC1CCCCN1C(=O)NC1CC(=O)N(c2ccc3c(c2)OCCO3)C1 (stereo unspecified) 4.77%
CCCOc1ccc(C(=O)ON=C2CCN(C)CC2)cc1 5.39%
Cc1ccc(-c2csc3ncnc(N4CCN(Cc5ccccc5)CC4)c23)cc1 4.03%
O=C(CN1C(=O)NC2(CCOc3ccccc32)C1=O)c1ccc[nH]1 (stereo unspecified) -0.33%
COc1ccccc1CNc1nc2nc(C)c(Cl)c(=O)n2[nH]1 3.76%
Cc1nc2sc(C(c3cccs3)N3CCN(C(=O)c4ccco4)CC3)c(O)n2n1 (stereo unspecified) 1.66%
CCc1cc(/C(Cc2ccc3ccccc3n2)=N\O)c(O)cc1O 22.8%
CCc1cc2c(=O)c(-c3cscn3)coc2cc1O -2.61%
Cc1cc(O)c(C(=O)Cc2csc(C)n2)c(O)c1 1.16%
CCc1cc(/C(Cc2ccccn2)=N\Nc2ccccc2)c(O)cc1O 5.83%
CCc1cc(C(=O)Cc2ccccn2)c(O)cc1O -7.09%
Cc1cc(O)cc(O)c1C(=O)Cc1cscn1 7.26%
CCOC(=O)N1CCC(=NNC(=O)NC2CCCCC2)CC1 -0.13%
Cn1c(=O)n(C)c2cc(/C=N/N=C3/NC(=O)C(CC(=O)O)S3)ccc21 (stereo unspecified) 11.1%
Nn1c(SCC(=O)NCC2CCCO2)nnc1-c1cc(Cl)ccc1Cl (stereo unspecified) 5.2%
COc1ccccc1OCC(=O)NNC(=O)CSC(=S)N1CCCC1 8.8%
CC(C)C(NC(=O)CNC(=O)OC(C)(C)C)C(=O)NCc1ccc(Cl)cc1 (stereo unspecified) 4.12%
COc1ccc(OCCOCCN2CCc3ccccc3C2)cc1 28.9%
CCOc1cccc(OCCOCCN2CCCC2)c1 25%
COc1ccc(OCCOCCN2CCOCC2)cc1 12.8%
c1ccc(COc2ccc(OCCCN3CCCC3)cc2)cc1 15.1%
c1ccc(OCCCCN2CCCCC2)cc1 12.9%
CCN1CCN(CCOCCOc2ccccc2)CC1 28.1%
CN1CCN(CCOc2ccc(Cc3ccccc3)cc2)CC1 10.6%
CCOc1ccc(OCCN2CCCCC2)cc1 19.4%
CC(Sc1nnc(-c2ccccc2F)n1C)C(=O)NC1CCCCC1 (stereo unspecified) 6.18%
CCOC(=O)c1c(C)sc(Sc2ccc(Cl)cc2[N+](=O)[O-])c1OC 4.34%
Cc1ccnc(SC2CC(=O)N(c3ccc(F)cc3)C2=O)n1 (stereo unspecified) 1.56%
C(=N\N=C\c1ccccn1)/c1ccccn1 3.13%
COc1ccc(CN(C)C(=O)[C@H](Cc2ccccc2)NC(=O)c2ccco2)c(OC)c1 0.3%
COCCCNC(=O)CC1C[C@H](C(=O)N2CCOCC2)[C@@]2(C)c3[nH]c4ccc(OC)cc4c3CCN2C1=O (stereo partly specified) 8.55%
Cc1ccccc1N(CC(=O)N/N=C/c1cc(Br)c(C)o1)S(C)(=O)=O 4.93%
O=S(=O)(NCCN1CCOCC1)c1ccc2c(c1)OCCO2 3.86%
C/C(=N\NC(=O)C1(C)CC1(Br)Br)c1cccc(NC(=O)c2ccc(C)o2)c1 (stereo unspecified) 5.18%
O=C(C1=NN[C@@H]2C(=O)N(Cc3ccccc3)C(=O)[C@H]12)c1ccc([N+](=O)[O-])cc1 14.7%
COc1ccc(/C=C2\SC(N3CCc4ccccc4C3)=NC2=O)cc1OC 10.4%
O=C(CCC(=O)c1cccs1)NCC(c1ccc(F)cc1)N1CCOCC1 (stereo unspecified) 4.84%
Cc1cccc(N2CCN(C(=O)c3ccc4c(c3)c(C)c(C)n4C)CC2C)c1 (stereo unspecified) -37%
Cc1cc(C)n(CC(=O)N2c3ccccc3Sc3ccccc32)n1 4.56%
Cc1nn(CC(O)CN2c3ccccc3Sc3ccccc32)c(C)c1Br (stereo unspecified) 7.34%
COc1ccccc1NCc1ccc([N+](=O)[O-])s1 15.3%
COc1ccc(NCc2ccc([N+](=O)[O-])s2)cc1 23.5%
Cc1ccc(Sc2ccc(N)cc2C#N)cc1 4.36%
COC(=O)c1ccc(Sc2ccc(C)cc2)c(N)c1 9.92%
NC(=S)c1ccc(OCCCc2ccccc2)cc1 8.89%
Nc1ccc(C(=O)OCCc2ccccc2)cc1 6.65%
CC(=O)NC(Cc1ccc(C(C)C)cc1)C(=O)NC1CCN(c2nc(C)cc(C)n2)CC1 (stereo unspecified) 7.86%
CC(c1ccc2ccccc2c1)c1ccccc1C(=O)O (stereo unspecified) 5.25%
N#C/C(=C\c1ccc(N2CCOCC2)cc1)c1ccccc1 -4.89%
N#C/C(=C/c1ccc(N2CCOCC2)o1)c1ccc(Cl)cc1 41.4%
N#C/C(=C/c1ccc(N2CCCCCC2)o1)c1ccc(Cl)cc1 38.4%
N#C/C(=C/c1ccc(N2CCOCC2)o1)c1ccc(Br)cc1 27%
